Test systems include SR leukemia; RPMI-8226 leukemia; OVCAR-8 ovarian; OVCAR-5 ovarian; OVCAR-4 ovarian; SK-OV-3 ovarian; IGROV1 ovarian; HS 578T breast; NCI/ADR-RES ovarian; T-47D breast; BT-549 breast; MDA-MB-435 melanoma; SW-620 colon; MCF7 breast; HCT-116 colon; HCC-2998 colon; KM12 colon.
Common to all, as to assay: NCI-60 one-dose screen, 48 h (100 = growth as untreated, 0 = no growth, -100 = all killed)
Holding throughout (conditions): 10 µM unless noted

Each structure is given as a SMILES string. The panel holds about 83,000 compounds, 20% with a hit somewhere; the sample as a whole holds those more often.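 Testing used 96-well plates and a 48-hour single-concentration exposure. Example: -40 means 40% of the starting cells died.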 A number with no mark means an inactive call. Active and inactive are the calls of the source. The calls were made as follows: active = growth percent below 10; inactive = the rest.

Turning to `C/C(=C(/c1ccc(O)cc1)c1ccc(OCCN2CCCCCC2)cc1)c1ccccc1`, the growth is -24% (active) in the assay on SR leukemia; 2.14% (active) in the assay on RPMI-8226 leukemia; 69.2% with OVCAR-8 ovarian; 63.3% with OVCAR-5 ovarian; 68.4% in the assay on OVCAR-4 ovarian; 76.1% in the assay with SK-OV-3 ovarian. The growth in the assay on IGROV1 ovarian was 61.9%; with HS 578T breast, 44.3%; with NCI/ADR-RES ovarian it was 65.6%; with T-47D breast it was 20.5%; in the assay on BT-549 breast it was 61.1%; in the assay on MDA-MB-435 melanoma it was 52.4%. The growth with SW-620 colon was -52.6% (active); in the assay with MCF7 breast it was 10.2%; in the assay with HCT-116 colon, 28.2%; in the assay on HCC-2998 colon it was 34.8%; with KM12 colon, 43.2%.

With `C/C(=N\NC(=O)CSc1nc2sc3c(c2c(=O)n1-c1ccccc1)CCC(C)C3)c1ccc(Cl)cc1` (stereo not drawn), the growth in the assay with SR leukemia was 6.22% (active); in the assay on RPMI-8226 leukemia, 24.9%; with OVCAR-8 ovarian, 18.8%; in the assay with OVCAR-5 ovarian, 50%; in the assay on OVCAR-4 ovarian it was 29.3%; with SK-OV-3 ovarian, 57.4%. The growth was 19.2% with IGROV1 ovarian; 61.9% with HS 578T breast; 12.4% with NCI/ADR-RES ovarian; 46.4% with T-47D breast; 36.8% in the assay on BT-549 breast; 30.1% in the assay on MDA-MB-435 melanoma. The growth is 31.6% in the assay with SW-620 colon; 14% with MCF7 breast; 26.6% in the assay on HCT-116 colon; 45.4% with HCC-2998 colon; 25.1% with KM12 colon.

For `CCOC(=O)c1c(Nc2ccccc2)nn2c(-c3ccc(Br)cc3)ccnc12`, the growth with SR leukemia was 70.7%; in the assay on RPMI-8226 leukemia, 95.8%; in the assay with OVCAR-8 ovarian it was 69.2%; in the assay on OVCAR-5 ovarian, 80.4%; in the assay with OVCAR-4 ovarian it was 53.5%; with SK-OV-3 ovarian it was 59.2%. In addition, the growth with IGROV1 ovarian is 71%; in the assay with HS 578T breast, 62.8%; in the assay with NCI/ADR-RES ovarian it was 59.8%; with T-47D breast, 41.3%; in the assay with BT-549 breast it was 104%; in the assay with MDA-MB-435 melanoma, 80.3%. Besides, the growth is 78.4% with SW-620 colon; 80.9% with MCF7 breast; 42.5% in the assay with HCT-116 colon; 87.1% in the assay with HCC-2998 colon; 78.3% with KM12 colon.

For the compound `CNC(=O)c1cc(Oc2ccc3nc(NC(=O)c4ccc(CN5CCCN(C)CC5)c(C(F)(F)F)c4)sc3c2)ccn1`, the growth was -59.8% (active) in the assay on SR leukemia; -31.1% (active) in the assay with RPMI-8226 leukemia; 32.4% in the assay on OVCAR-8 ovarian; 53.6% in the assay with OVCAR-5 ovarian; 52.3% with OVCAR-4 ovarian; 80.3% with SK-OV-3 ovarian. Further, the growth was 60.6% with IGROV1 ovarian; -1.04% (active) in the assay with HS 578T breast; 60.6% in the assay with NCI/ADR-RES ovarian; 7.14% (active) with T-47D breast; 83.2% in the assay with BT-549 breast; -8.88% (active) in the assay on MDA-MB-435 melanoma. Further, the growth in the assay with SW-620 colon is -70.9% (active); in the assay with MCF7 breast, -38.9% (active); in the assay with HCT-116 colon, 5.99% (active); in the assay on HCC-2998 colon, 4.85% (active); with KM12 colon, 30.3%.

On to `C=CCn1c(SCC(=O)Nc2cccc(C(=O)/C=C/c3ccccc3Cl)c2)nc2ccccc2c1=O`, for which the growth was 14% with SR leukemia; 1.65% (active) in the assay with RPMI-8226 leukemia; 92% in the assay on OVCAR-8 ovarian; 95.1% with OVCAR-5 ovarian; 87.7% in the assay on OVCAR-4 ovarian; 119% in the assay on SK-OV-3 ovarian. In addition, the growth was 92% in the assay on IGROV1 ovarian; 89.6% in the assay on HS 578T breast; 90.4% with NCI/ADR-RES ovarian; 74.5% in the assay with T-47D breast; 99.7% in the assay with BT-549 breast; 89.1% in the assay on MDA-MB-435 melanoma. Besides, the growth in the assay on SW-620 colon is 67.2%; with MCF7 breast, 24.4%; in the assay on HCT-116 colon it was -86.9% (active); in the assay with HCC-2998 colon, 100%; with KM12 colon, 80.2%.

As for `CN1CCN(c2ccc(C(=O)/C=C/c3ccc(Cl)c(C(F)(F)F)c3)cc2)CC1`, the growth in the assay with SR leukemia was 2.99% (active); in the assay on RPMI-8226 leukemia, 3.06% (active); in the assay on OVCAR-8 ovarian, 55%; with OVCAR-5 ovarian, 79.7%; with OVCAR-4 ovarian, 66%; in the assay with SK-OV-3 ovarian it was 105%. Moreover, the growth in the assay with IGROV1 ovarian was 78.1%; in the assay with HS 578T breast it was 87.3%; in the assay with NCI/ADR-RES ovarian, 64.4%; in the assay on T-47D breast, 29.6%; in the assay on BT-549 breast it was 109%; with MDA-MB-435 melanoma it was 13.7%. Also, the growth in the assay with SW-620 colon was 1.29% (active); with MCF7 breast it was 7.85% (active); in the assay on HCT-116 colon, 16.1%; in the assay on HCC-2998 colon, 33.7%; with KM12 colon, 27.3%.

For `COc1ccc(-c2nc3cc(Cl)c(Cl)cc3n2CC(=O)N=Nc2c(O)[nH]c3ccc(Cl)cc23)cc1`, the growth in the assay with SR leukemia was 51.6%; in the assay with RPMI-8226 leukemia, 40.2%; in the assay with OVCAR-8 ovarian it was 45.3%; in the assay on OVCAR-5 ovarian it was 35.4%; with OVCAR-4 ovarian, 5.4% (active); in the assay with SK-OV-3 ovarian, 52.5%. Moreover, the growth in the assay on IGROV1 ovarian was 5.72% (active); in the assay on HS 578T breast, 2.89% (active); in the assay on NCI/ADR-RES ovarian, 17.8%; with T-47D breast, -14.4% (active); with BT-549 breast, 25.8%; with MDA-MB-435 melanoma, 16.9%. Also, the growth in the assay with SW-620 colon was 32.1%; with MCF7 breast, 40%; in the assay with HCT-116 colon, 7.71% (active); in the assay with HCC-2998 colon, 29.8%; in the assay with KM12 colon, 59%.

With `COc1cc2oc(-c3cccc(NC(=O)c4cc(NC(=O)[C@H](C)N)ccc4Cl)c3)cc(=O)c2c(OC)c1OC`, the growth in the assay on SR leukemia was 73.1%; with RPMI-8226 leukemia it was 67.2%; in the assay with OVCAR-8 ovarian, 69%; in the assay with OVCAR-5 ovarian it was 106%; with OVCAR-4 ovarian, 85.9%; in the assay on SK-OV-3 ovarian, 120%. The growth with IGROV1 ovarian was 96.7%; with HS 578T breast, 99.9%; in the assay with NCI/ADR-RES ovarian it was 88.6%; in the assay with T-47D breast, 67.9%; with BT-549 breast, 108%; with MDA-MB-435 melanoma it was 105%. In addition, the growth with SW-620 colon is 104%; in the assay with MCF7 breast it was 91.4%; in the assay with HCT-116 colon it was 94.9%; in the assay on HCC-2998 colon it was 100%; in the assay on KM12 colon, 96.3%.

Turning to `CCN(CC)CCN1C(=O)c2c(c3c4cccnc4[nH]c3c3ccc4ccccc4c23)C1=O`, the growth was 3.65% (active) in the assay with SR leukemia; 73.1% with RPMI-8226 leukemia; 62.3% in the assay with OVCAR-8 ovarian; 111% in the assay on OVCAR-5 ovarian; 102% in the assay on OVCAR-4 ovarian; 64.4% in the assay on SK-OV-3 ovarian. Moreover, the growth in the assay on IGROV1 ovarian is 55%; in the assay on HS 578T breast, 109%; in the assay on NCI/ADR-RES ovarian, 55.5%; in the assay on T-47D breast, 66%; with BT-549 breast, 85.8%; in the assay with MDA-MB-435 melanoma, 87.6%. For the same compound, the growth was 53.4% in the assay on SW-620 colon; 17.4% in the assay with MCF7 breast; 63.1% in the assay on HCT-116 colon; 77.8% with HCC-2998 colon; 81.8% with KM12 colon.

Source of the values: PubChem BioAssay (NCI).
